The list is not random: actives were taken first. Their share in the collection is about 12%.
Sfp inh – Sfp phosphopantetheinyl transferase inhibition; Q9F4F7; Biochemical Sfp PPTase activity, qHTS; Potency, µM, for the others: largest response in the series, negative = inhibition, actives largely listed as inhibitors; 3.5% of 310,000 active;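 further: the enzyme is Sfp with the accession as filed and its product quenches rhodamine fluorescence; 0% = enzyme reaction without inhibitor and -100% = no enzyme wells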
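Buffer: 50 mM Hepes-Na pH 7.6, 10 mM MgCl2, 0.01% Nonidet P-40, 0.01% BSA. Enzyme 15 nM, pre-exposed to compound 15 min; substrates then added and fluorescence change tracked over 30 min.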
HP1b binding inh – inhibitors of HP1-beta chromodomain binding to methylated histone tails | AlphaScreen HP1-beta / biotin-H3K9me3 peptide binding | P83916 | Potency, µM (titrated, usually from 114 µM), without a hit: top-dose activity change, negative = inhibition, most hits filed as inhibitors | 0.56% of 390,000 active; further: nearly all actives have a fitted effect of over 70% in size
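AlphaScreen: HP1-beta (50 nM) preformed 30 min with biotin-H3(1-18)K9me3 peptide (50 nM) in PBS pH 7.4, 0.01% Tween-20. Compound added for 30 min at RT, then streptavidin donor/nickel chelate acceptor beads (10 ug/mL) for 30 min.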
JMJD2A Tudor – JMJD2A Tudor domain (human) inhibition. O75164. AlphaScreen JMJD2A-Tudor / H3K4me3 peptide binding. Potency, µM (series often up to 114 µM), without a hit: top-dose activity change, negative = inhibition, actives largely listed as inhibitors. 4.4% of 390,000 active. AID 504339; further: on the % scale 0 is the no-effect control and ±100 the full control effect; nearly all actives have a fitted effect of over 50% in size
G9a inh – inhibitors of human histone lysine methyltransferase G9a. Q96KQ7. G9a H3K9 monomethylation, AlphaScreen, 2 h. Potency, µM (doses to about 102 µM), for the others: at the highest dose activity, negative = inhibition, hits mostly inhibitors. 8.8% of 350,000 active; further: on the % scale 0 is the no-effect control and ±100 the full control effect; nearly all actives have a fitted effect of over 75% in size
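G9a (20 nM) was preincubated 15 min with compound, then reacted 2 h at room temperature with 500 nM biotin-H3K9 peptide and 20 µM SAM. Monomethyl-H3K9 detected by AlphaScreen using anti-H3K9me1 antibody.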
L3MBTL1 block – blocks human L3MBTL1; AlphaScreen L3MBTL1–H3K9me1 peptide binding; 0.66% of 230,000 active; Q9Y468; AID 485360; Potency, µM (series often up to 57.1 µM), for the others: at the highest dose activity, negative = inhibition, actives largely listed as inhibitors; further: on the % scale 0 is the no-effect control and ±100 the full control effect; nearly all actives have a fitted effect of over 60% in size
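Read-out is AlphaScreen signal from streptavidin donor and nickel chelate acceptor beads (10 ug/mL final each) bridging L3MBTL1 (50 nM) and biotinylated K9-monomethylated H3(1-15) peptide (75 nM), after 30 min compound exposure at room temperature.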
BAZ2B block – BAZ2B (human) inhibition | AlphaScreen BAZ2B-H3K14Ac peptide displacement | Potency, µM (top dose mostly 114 µM), inactives show top-dose activity change, negative = inhibition, hits mostly inhibitors | 4.4% of 360,000 active | AID 504333; further: on the % scale 0 is the no-effect control and ±100 the full control effect; nearly all actives have a fitted effect of over 60% in size
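Protein-peptide AlphaScreen: BAZ2B 50 nM, b-H3K14Ac 50 nM, 1x PBS pH 7.4 + 0.01% Tween-20. Preincubation 30 min RT; cpd 30 min RT (top 110 uM); beads 20 min RT, light-protected.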
Starred values were filed as active, the others as inactive; ? = inconclusive; . = no result shown; ! = not active in a repeat; [ ] = another dose, or the depositor's remark. The call rests on the fitted dose curve; in most records, active means well fitted curve in the direction sought with a large enough effect; inconclusive means small, poorly fitted or top-dose-only effect, or another doubt; inactive means no such curve, though single readings can be large; an effect the other way counts as inactive or inconclusive. Potency means the concentration at half of the fitted maximal effect.

SMILES	Sfp inh	HP1b binding inh	JMJD2A Tudor	G9a inh	L3MBTL1 block	BAZ2B block
O=C(CSCc1ccc(F)cc1)Nc1ccc(N2CCOCC2)cc1N1CCOCC1	.	15%	-24%	-1%[12.7 µM]	4%	-38%
O=C(Cc1ccc(F)cc1)NCCc1cnc[nH]1	1%	13%	-1%	14%	.	6%
CCN1CCN(c2ccc(S(=O)(=O)N3CCCCC3)cc2NC(=O)C(C)Oc2ccc(F)cc2)CC1 (stereo not given)	.	-14%	?	?	-9%	?
Cn1c(=O)n(C)c2cc(NC(=O)CSc3nnc(-c4ccccc4O)n3-c3ccccc3)ccc21	15%	20%	-14%	-7%[12.7 µM]	-4%	50µM*
COC(=O)c1cccc(NS(=O)(=O)c2cccs2)c1C	2%	8%	-5%	11%[59 µM]	.	2%
Oc1ccc(Br)cc1/C=N/N1CCN(Cc2cccc3ccccc23)CC1	-2%	-2%	?	.	-3%	-39%
O=C(COC(=O)c1ccc(C(F)(F)F)cc1)Nc1cccc(S(=O)(=O)N2CCCCC2)c1	.	25%	-21%	10µM*	-1%	-6%
CC1CCCC(NC(=O)C2CCN(S(=O)(=O)c3cnc[nH]3)CC2)C1C (stereo not given)	5%	30%	6%	5%	.	-1%
COc1ccc(NC(=O)c2c(NCc3cccs3)sc3c2CCCC3)cc1	.	-4%	?	14µM*	.	-36%
COc1ccc2c(c1)CCCC2=O	.	16%	-6%	.	.	.
O=C(c1ccc([N+](=O)[O-])cc1)N1CCCC1	21%	25%	3%	22%[59 µM]	-2%	-2%
Cc1nc2cc(-c3ccccc3)nn2c(C)c1CCC(=O)NCc1ccco1	?	18%	-21%	?	.	-37%
Nc1ccc2c(c1)OC1(CCCC1)O2	1%	-39%	45µM*	35µM*	-24%	40µM*
Cc1ccc[n+](CC(=O)c2ccc(-c3ccccc3)cc2)c1	-10%	24%	-4%	-3%[59 µM]	6%	13%
COC(=O)[C@H](Cc1ccccc1)NC(=O)Cn1cnc2c(NCc3ccccc3)ncnc21	.	18%	-13%	.	-6%	.
O=C1CC(c2nnc(Cc3ccc(F)cc3Cl)o2)CN1c1ccccc1 (stereo not given)	.	15%	-17%	-22%[59 µM]	.	-11%
O=C(Nc1nc2ccc(Cl)cc2s1)c1ccc(Br)o1	3%	43%	?	-43%[59 µM]	-2%	11%
CN(C(=O)c1cnc(N2CCOCC2)c2ccccc12)c1ccccc1F	.	23%[57 µM]	8%	-5%[59 µM]	.	3%
COc1ccc(CCN2C(=O)c3[nH]nc(-c4ccccc4O)c3C2c2ccc(OC)c(OC)c2)cc1 (stereo not given)	.	33%	-18%	9%[59 µM]	.	-23%
COc1ccc(CN(C(=O)c2ccc(-c3ccccc3)[nH]2)C(C(=O)NC(C)(C)C)c2ccncc2)cc1 (stereo not given)	45µM*	-10%	40µM*	?	.	?
O=C(NCc1cccnc1)c1ccc(-c2cc(Cl)ccc2Cl)o1	56µM*	50%	-26%	.	-7%	?
CCC(=O)Nc1nnc(CCc2ccccc2)s1	17%	29%	-5%	16%[59 µM]	22%	-2%
Cc1c(-c2ccccc2)oc2cc(O)ccc2c1=O	8%	.	.	.	.	.
Cc1ccc(C)c(Nc2nc3ccccc3[nH]2)c1	.	37%	-14%	.	.	.
CC(=O)N1CCc2cc(C(=O)CN3CCN(c4ccccn4)CC3)ccc21	50µM*	37%	1%	20µM*	.	9%
SMILES	Sfp inh	HP1b binding inh	JMJD2A Tudor	G9a inh	L3MBTL1 block	BAZ2B block
CCCOc1ccc(N2C(=O)CC(SCCN)C2=O)cc1 (stereo not given)	?	26%	-6%	3.5µM*	6%	-6%
O=c1[nH]c2ccc(S(=O)(=O)Nc3cc(Cl)ccc3O)cc2o1	.	-4%	?	3.2µM*	.	40µM*
Cc1ccc(-c2[nH]ncc2CNC(C)c2ccccc2)cc1 (stereo not given)	.	?	4.5µM*	.	.	.
S=c1[nH]nc(CCc2ccccc2)n1-c1ccc(Cl)cc1	?	-19%	?	?	-6%	-27%
COc1ccccc1OCCNC(=O)c1cccc(S(=O)(=O)NCc2ccccc2)c1	.	51%	-20%	24%[12.7 µM]	-4%	-6%
O=C1[C@@H]2Cc3c([nH]c4ccccc34)[C@@H](c3ccccc3)N2C(=O)[C@@H]2Cc3c([nH]c4ccccc34)[C@@H](c3ccccc3)N12	?	.	.	14µM*	-4%	?
NNCCc1ccccc1	-8%	20%	79µM*	19µM*!	5%	-17%
COc1ccc(CNCCNC(=O)c2cccs2)c(OC)c1OC	-11%	-22%	22µM*	14µM*	3%	56µM*
CN(C)S(=O)(=O)c1cccc(-c2nn(-c3ccccc3)cc2/C=C2\SC(=S)NC2=O)c1	?	?	40µM*	40µM*	-16%	32µM*
CCN(CC(=O)Nc1ccc(NC(C)=O)cc1)C(=O)CN1C(=O)NC(C)(c2ccc3ccccc3c2)C1=O (stereo not given)	.	41%	-20%	.	.	.
NC(Cc1cccc2nsnc12)C(=O)O (stereo not given)	-14%	5%	7.1µM*	?	2%	-5%
COc1ccc(CNC(=O)C2CCC(CNS(=O)(=O)c3ccccc3)CC2)cc1 (stereo not given)	8%	34%	-5%	11%	.	7%
COc1ccc(N2CCN(C(CNC(=O)c3cccs3)c3ccco3)CC2)cc1 (stereo not given)	.	?	?	45µM*	-12%	?

Screening results (PubChem)
